Reference: PubChem BioAssay (NCATS)
Results filed as inconclusive are left out. Active and inactive are the calls of the source. The call rests on the fitted dose curve; in most records, active means well fitted inhibition curve with a large enough effect; inconclusive means small, poorly fitted or top-dose-only effect; inactive means flat fitted curve, though single readings scatter. *1 amine or outer side, *2 acyl side, *3 side chain or, on linkers, in order; H or OH if unused. Where a SMILES comes first, the peptide text is derived from it. Bridges are numbered along the chain shown (N, C = ends). X6 = O=C(CCC[*:2])[*:1]

How the values were obtained:
CRL-7250 = normal cell line; experiment: Cytotoxic Profiling of Annotated Libraries Using Quantitative High-Throughput Screening (AID 1296008); conditions: Five cell lines viability, CellTiter-Glo ATP luminescence, 48-72 h; max response: active compounds read low; on max response: on the % scale 0 is the no-effect control and ±100 the full control effect
In short: (§1)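 Cells exposed to compounds for 48 or 72 hr at 37 degrees Celsius. Viability read as ATP-coupled luminescence with CellTiter-Glo after 10 min at room temperature.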

HEK293 = experiment: as above; conditions: Five cell lines viability, CellTiter-Glo ATP luminescence, 48-72 h; max response: active compounds read low
In short: as §1

HaCat = experiment: as above; conditions: Five cell lines viability, CellTiter-Glo ATP luminescence, 48-72 h; max response: active compounds read low
In short: as §1

KB-3-1 = experiment: as above; conditions: Five cell lines viability, CellTiter-Glo ATP luminescence, 48-72 h; max response: active compounds read low
In short: as §1

NIH3T3 = experiment: as above; conditions: Five cell lines viability, CellTiter-Glo ATP luminescence, 48-72 h; max response: active compounds read low
In short: as §1

HEK293T = experiment: qHTS assay to identify novel small-molecules to repurpose for Merkel cell carcinoma treatment (AID 1296009); conditions: MCC and control cell lines, CellTiter-Glo viability, 72 h; series mostly up to 44.8 µM
In short: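 Cells were treated for 72 hr at 37 degree celsius with compounds in 8- or 11-point dose response. Viability was read by CellTiter-Glo luminescence, normalized to no-cell (cytotoxicity) and DMSO controls.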
Further: nearly all actives have a fitted effect of over 60% in size.

Cc1ccc(Sc2cncc3sc(C(N)=O)cc23)cc1
inactive: outcome (CRL-7250) | outcome (HEK293) | max response (HaCat) -4.86% | outcome (KB-3-1) | outcome (NIH3T3) | Potency (HEK293T)

Cn1c(=O)c2nc(/C=C/c3cccc(Cl)c3)n(C)c2n(C)c1=O
inactive: outcome (CRL-7250) | outcome (HEK293) | max response (HaCat) -5.76% | outcome (KB-3-1) | max response (NIH3T3) -2.68% | Potency (HEK293T)

CCN(c1cc(C#CCN2CCOCC2)cc(C(=O)NCc2c(C)cc(C)[nH]c2=O)c1C)C1CCC(N(C)CCOC)CC1 (stereo unspecified)
inactive: outcome (CRL-7250) | outcome (HEK293) | max response (HaCat) -3.84% | outcome (KB-3-1) | outcome (NIH3T3) | Potency (HEK293T)

CC(=O)c1c(C)cc(O[C@@H]2O[C@H](CO)[C@@H](O)[C@H](O)[C@H]2O)cc1O
inactive: outcome (CRL-7250) | outcome (HEK293) | max response (HaCat) 3.2% | max response (KB-3-1) -6.9% | max response (NIH3T3) 0.376% | Potency (HEK293T)

C=C1CC2C3(C)C(OC(C)=O)CC(=O)OC(C)(C)C3C(O)C(OC(C)=O)C2(C)C2C(=O)OC(C)C(=O)C12C (stereo unspecified)
inactive: max response (CRL-7250) -7.53% | outcome (HEK293) | max response (HaCat) -15.7% | max response (KB-3-1) 8.43% | max response (NIH3T3) -3.76% | Potency (HEK293T)

C[C@@H]1CCC2C(C)(C)[C@H](O)CC[C@]2(C)[C@@]12Cc1c(O)cc3c(c1O2)CN(CCO)C3=O (stereo partly specified)
inactive: max response (CRL-7250) -2.75% | outcome (HEK293) | max response (HaCat) 4.59% | max response (KB-3-1) 3.58% | max response (NIH3T3) 1.6% | Potency (HEK293T)

C=CC1(C)CC(OC(=O)C(=C)C(O)COC(C)=O)C(C(=C)C(=O)OC)C(O)C1C(=C)CO (stereo unspecified)
inactive: outcome (CRL-7250) | outcome (HEK293) | max response (HaCat) -1.47% | max response (KB-3-1) 1.8% | max response (NIH3T3) 0.638% | Potency (HEK293T)

C=CC(C)(O)CO[C@@H]1O[C@H](CO)[C@@H](O)[C@H](O)[C@H]1O (stereo partly specified)
inactive: max response (CRL-7250) -1.51% | outcome (HEK293) | max response (HaCat) -30.3% | max response (KB-3-1) 1.27% | max response (NIH3T3) -4.31% | Potency (HEK293T)

COc1ccccc1CC(C(=O)O)N(C)C(=O)c1ccccc1 (stereo unspecified)
inactive: max response (CRL-7250) 0.437% | outcome (HEK293) | max response (HaCat) 1.79% | max response (KB-3-1) 2.61% | max response (NIH3T3) -9.18% | Potency (HEK293T)

Cn1c(=O)cc(N2CCCC(N)C2)n(Cc2ccccc2C#N)c1=O (stereo unspecified)
inactive: max response (CRL-7250) -7.54% | outcome (HEK293) | max response (HaCat) 0.732% | max response (KB-3-1) 8.99% | outcome (NIH3T3) | Potency (HEK293T)

C[C@@H]1O[C@@H](O[C@@H]2[C@@H](O)[C@@H](O)[C@H](O[C@@H]3[C@@H](O)[C@@H](O[C@]4(CO)O[C@H](CO)[C@@H](O)[C@@H]4OC(=O)/C=C/c4ccc(O)cc4)O[C@H](CO)[C@H]3OC(=O)/C=C/c3ccc(O)cc3)O[C@H]2C)[C@H](O)[C@H](O)[C@H]1O
inactive: max response (CRL-7250) -4.29% | outcome (HEK293) | max response (HaCat) 1.83% | outcome (KB-3-1) | outcome (NIH3T3) | outcome (HEK293T) inactive [at 9.27 µM]

CC1(C)O[C@]23C[C@H]1C[C@H](OC(=O)c1ccoc1)[C@]2(C)[C@@H](OC(=O)c1ccoc1)CCC3(C)O (stereo partly specified)
inactive: max response (CRL-7250) 0.391% | outcome (HEK293) | max response (HaCat) 2.39% | max response (KB-3-1) 7.96% | max response (NIH3T3) -0.102% | Potency (HEK293T)

CC1(CO)CC[C@]2(C(=O)O[C@@H]3O[C@H](CO)[C@@H](O)[C@H](O)[C@H]3O)CC[C@]3(C)C(=CCC4[C@@]5(C)CC[C@H](O[C@@H]6O[C@H](C(=O)O)[C@@H](O)[C@H](O)[C@H]6O)C(C)(C)C5CC[C@]43C)C2C1 (stereo partly specified)
inactive: max response (CRL-7250) -1.41% | outcome (HEK293) | max response (HaCat) 1.75% | outcome (KB-3-1) | outcome (NIH3T3) | outcome (HEK293T) inactive [at 9.27 µM]

CC[C@H](C)[C@@H]1NC(=O)[C@H](Cc2ccc(OC)cc2)NC(=O)CCCSC[C@@H](C(=O)N2CCC[C@H]2C(=O)N[C@@H](CC(C)C)C(=O)NCC(N)=O)NC(=O)[C@H](CC(N)=O)NC(=O)[C@H](CCC(N)=O)NC1=O (Y(Me)IQNCPLG-NH2; linker N-5 via X6)
inactive: max response (CRL-7250) -0.379% | outcome (HEK293) | max response (HaCat) -67.2% | outcome (KB-3-1) | outcome (NIH3T3) | Potency (HEK293T)

C=C1C(=O)O[C@H]2[C@H]1[C@@H](OC(=O)C(C)CO)C[C@@]1(C)[C@H](O)CCC(=O)[C@H]21 (stereo partly specified)
inactive: max response (CRL-7250) -10.3% | outcome (HEK293) | max response (HaCat) -8.77% | outcome (KB-3-1) | max response (NIH3T3) -0.0339% | Potency (HEK293T)

O=S(=O)(Nc1ccc(C(O)(C(F)(F)F)C(F)(F)F)cc1)c1cccs1
inactive: max response (CRL-7250) 2.89% | outcome (HEK293) | max response (HaCat) 2.6% | max response (KB-3-1) 6.97% | outcome (NIH3T3) | Potency (HEK293T)

C=CC1(C)CC(O)C2(CCC3C(C)(C(=O)O)CCCC3(C)C2=O)C1 (stereo unspecified)
inactive: max response (CRL-7250) -1.04% | outcome (HEK293) | max response (HaCat) -1.18% | outcome (KB-3-1) | max response (NIH3T3) 1.85% | Potency (HEK293T)

Cc1coc2c1CC1OC1(C)CCC1OC1(C)C2 (stereo unspecified)
inactive: max response (CRL-7250) 4.59% | outcome (HEK293) | max response (HaCat) 3.75% | max response (KB-3-1) 8.78% | outcome (NIH3T3) | Potency (HEK293T)

CC(O)(CC(=O)O)CC(=O)O[C@@H]1[C@@H](O)[C@H](OCCc2ccccc2)O[C@H](CO)[C@H]1O (stereo partly specified)
inactive: max response (CRL-7250) -0.691% | outcome (HEK293) | max response (HaCat) -14.4% | max response (KB-3-1) 7.92% | max response (NIH3T3) 1.93% | Potency (HEK293T)

C[C@@H]1O[C@@H](O[C@H]2[C@H](OC(=O)C34CCC(C)(C)CC3C3=CCC5C6(C)CC(O)C(O[C@@H]7O[C@H](CO)[C@@H](O)[C@H](O)[C@H]7O)C(C)(C(=O)O)C6CCC5(C)C3(CO)CC4)O[C@H](C)[C@H](O)[C@@H]2O)[C@H](O)[C@H](O)[C@H]1O[C@@H]1OC[C@@H](O)[C@H](O)[C@H]1O (stereo partly specified)
inactive: max response (CRL-7250) -4.64% | outcome (HEK293) | max response (HaCat) 3.66% | outcome (KB-3-1) | max response (NIH3T3) 2.3% | outcome (HEK293T) inactive [at 9.27 µM]

Cc1cc(N2CCCCC2)nc2ccccc12
inactive: max response (CRL-7250) -12.2% | outcome (HEK293) | max response (HaCat) -14.3% | outcome (KB-3-1) | outcome (NIH3T3) | Potency (HEK293T)

C=CCc1ccc(O[C@@H]2O[C@H](CO[C@@H]3O[C@H](CO)[C@@H](O)[C@H](O)[C@H]3O)[C@@H](O)[C@H](O)[C@H]2O)c(O)c1
inactive: max response (CRL-7250) -24.9% | outcome (HEK293) | max response (HaCat) -10.9% | max response (KB-3-1) -2.46% | outcome (NIH3T3) | Potency (HEK293T)

COc1cc(/C=C/C(=O)OC2CC3CCC2(C)C3(C)C)ccc1O (stereo unspecified)
inactive: outcome (CRL-7250) | outcome (HEK293) | max response (HaCat) -0.121% | max response (KB-3-1) 9.6% | outcome (NIH3T3) | Potency (HEK293T)

C[C@@H]1O[C@@H](O[C@H]2[C@H](O[C@H]3CC[C@@]4(C)C(CC[C@]5(C)C4CC=C4C6CC(C)(C)CC[C@]6(C(=O)O[C@@H]6O[C@H](CO[C@@H]7O[C@H](CO)[C@@H](O[C@@H]8O[C@@H](C)[C@H](O)[C@@H](O)[C@H]8O)[C@H](O)[C@H]7O)[C@@H](O)[C@H](O)[C@H]6O)CC[C@]45C)[C@]3(C)CO)OC[C@H](O)[C@@H]2O)[C@H](O)[C@H](O)[C@H]1O (stereo partly specified)
inactive: outcome (CRL-7250) | outcome (HEK293) | max response (HaCat) -8.43% | max response (KB-3-1) 4.12% | max response (NIH3T3) -6.66% | outcome (HEK293T) inactive [at 9.27 µM]

COc1c(C(CC(C)C)OC(C)=O)ccc(Oc2c(O)cc(C)cc2/C=C/C(C)=O)c1C(=O)O (stereo unspecified)
inactive: max response (CRL-7250) -10.2% | outcome (HEK293) | max response (HaCat) -7.86% | max response (KB-3-1) 3.96% | max response (NIH3T3) -18.3% | Potency (HEK293T)

O=c1c2ccccc2nc2n1CCC2O (stereo unspecified)
inactive: outcome (CRL-7250) | outcome (HEK293) | max response (HaCat) 4.07% | outcome (KB-3-1) | max response (NIH3T3) 2.87% | Potency (HEK293T)

O=C(/C=C/c1ccc(O)cc1)O[C@H]1[C@@H]2C=CO[C@@H](O[C@@H]3O[C@H](CO)[C@@H](O)[C@H](O)[C@H]3O)[C@@H]2[C@@]2(CO)O[C@@H]12
inactive: max response (CRL-7250) -3.08% | outcome (HEK293) | max response (HaCat) 1.73% | outcome (KB-3-1) | max response (NIH3T3) 0.736% | Potency (HEK293T)

CC[C@H]1OC(=O)[C@H](C)[C@@H](O[C@H]2C[C@@](C)(OC)[C@@H](O)[C@H](C)O2)[C@H](C)[C@@H](O[C@@H]2O[C@H](C)C[C@H](N(C)C)[C@H]2O)[C@@](C)(O)C[C@@H](C)[C@@H]2N[C@@H](COCCOC)OC([C@H]2C)[C@]1(C)O
inactive: max response (CRL-7250) -11.1% | outcome (HEK293) | max response (HaCat) -20.8% | outcome (KB-3-1) | max response (NIH3T3) -6.11% | Potency (HEK293T)

OCC1=CC[C@@H]2C=CO[C@@H](O[C@@H]3O[C@H](CO)[C@@H](O)[C@H](O)[C@H]3O)[C@H]12
inactive: outcome (CRL-7250) | outcome (HEK293) | max response (HaCat) -13.7% | outcome (KB-3-1) | max response (NIH3T3) -0.173% | Potency (HEK293T)

CC1(C)CCC2(C(=O)OC3OC(COC4OC(CO)C(O)C(O)C4O)C(O)C(O)C3O)CCC3(C)C(=CCC4C5(C)CCC(O)C(C)(C(=O)O)C5CCC43C)C2C1O (stereo unspecified)
inactive: outcome (CRL-7250) | outcome (HEK293) | max response (HaCat) 2.41% | outcome (KB-3-1) | max response (NIH3T3) 4.9% | outcome (HEK293T) inactive [at 9.27 µM]

CC1(C)CC[C@]2(C(=O)O)CC[C@]3(C)C(=CCC4[C@@]5(C)C[C@@H](O)[C@H](O)C(C)(C)C5CC[C@]43C)[C@@H]2[C@@H]1O (stereo partly specified)
inactive: max response (CRL-7250) -1.48% | outcome (HEK293) | max response (HaCat) -22.1% | max response (KB-3-1) 0.492% | max response (NIH3T3) -12.3% | Potency (HEK293T)
